Data on 24 compounds can be found in PubChem BioAssay AID2673 (National Center for Advancing Translational Sciences (NCATS), 2010).

Records with an inconclusive call do not appear. Entries that show only a call come without a potency. Activity calls are given as the source filed them. Calls come from the whole dose curve; as a rule, active = well fitted activation curve with a large enough effect; inconclusive = small, poorly fitted or top-dose-only effect; inactive = no such curve, though single readings can be large or run the other way.

This test is described as follows: qHTS Multiplex Assay to Identify Dual Action Probes in a Cell Model of Huntington: Cytoprotection confirmation (ATP). Particulars: PC12 HttQ103 induced, ATP luminescence 40 h; series mostly up to 46.1 µM. A digest of the protocol: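 PC12 cells expressing ecdysone-inducible HTT exon 1 (Q103)-GFP, induced with 100 nM tebufenozide and exposed to compounds; cytoprotection read as cellular ATP by ATPlite luminescence.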
On the technique in general: qHTS replaces the single test concentration by a dilution series.
With `CCN(Cc1ccncc1)C(=O)c1cc(Br)cc(Br)c1O`, the Potency entry is “inactive”.

`COc1ccccc1-n1nnnc1S(=O)(=O)Cc1ccc(Cl)cc1`: the Potency result is “inactive”.

`N#CCCn1c(Cl)nc2ccccc21`: the Potency entry was “inactive”.

For `COc1ccc2cc3cc(C(=O)N4CCN(c5ccccc5)CC4)oc3nc2c1`, the Potency result was “inactive”.

`O=C(Nc1cccnc1)Nc1ccccc1Cl`: the Potency entry was “inactive”.

In the case of `C=C1CCC2[C@](C)(CO)[C@H](O)CC[C@@]2(C)[C@@H]1C/C=C1/C(=O)OC[C@H]1O` (some centres undefined), the Potency result was “inactive”.

`O=c1c2ccccc2nnn1CSc1ncnc2ccccc12`: the Potency result is “inactive”.

For `Cn1nnnc1Sc1ncnc2scc(-c3ccccc3C#N)c12`, the Potency is 28.2 µM (active).

On to `O=C(NCN1C(=O)C2C3C=CC(C3)C2C1=O)Nc1ccccn1` (centres undefined), for which the Potency result was “inactive”.

Regarding `COc1cccc(C(=O)Nc2ccc(F)c(F)c2F)c1`, the Potency entry is “inactive”.

Turning to `Cn1nnnc1Sc1ncnc2scc(-c3cccs3)c12`, the Potency is 10 µM (active).

Regarding `Cn1nnnc1Sc1ncnc2scc(-c3cccc(C(F)(F)F)c3)c12`, the Potency was 14.1 µM (active).

Take `CC(=O)c1cccc(-c2csc3ncnc(Sc4nnnn4C)c23)c1`: the Potency is 10 µM (active).

Consider `CC(=O)c1ccc(-c2csc3ncnc(Sc4nnnn4C)c23)cc1`, for which the Potency entry was “inactive”.

Consider `Fc1cccc(Cl)c1Cn1nnc2c(-n3ccnc3)ncnc21`, for which the Potency result was “inactive”.

As to `COc1ccc(-c2[nH]ncc2-c2ccc3c(c2)OCCO3)c(O)c1`, the Potency result is “inactive”.

Turning to `Cn1nnnc1Sc1ncnc2scc(-c3ccc4ccccc4c3)c12`, the Potency is 12.6 µM (active).

`Cn1nnnc1Sc1ncnc2scc(-c3ccsc3)c12`: the Potency was 11.2 µM (active).

On to `CN(C)CCCSc1ccccc1NC(=O)/C=C\c1ccccc1`, for which the Potency entry was “inactive”.

As for `Cn1nnnc1Sc1ncnc2scc(Br)c12`, the Potency entry is “inactive”.

Consider `Cn1nnnc1Sc1ncnc2scc(-c3cccc(F)c3)c12`, for which the Potency was 14.1 µM (active).

`CC(=O)Oc1cccc(C(=O)O)c1OC(C)=O`: the Potency entry was “inactive”.

For the compound `Cn1nnnc1Sc1ncnc2scc(-c3ccc(C(=O)OC(C)(C)C)cc3)c12`, the Potency result was “inactive”.

For the compound `Cc1nnsc1C(=O)N/N=C/c1ccc2ccccc2c1O`, the Potency entry is “inactive”.
